Results from PubChem BioAssay (NCATS).
Where “and” joins values, the source holds several entries; their conditions need not be identical. Equal entries are not always repeated. Results filed as inconclusive are left out. Where a call stands in place of a potency, no number is given. Unmarked numbers belong to inactive results. Calls of active or inactive are those of the source. Unless noted, the call rests on the fitted dose curve; in most records, active means well fitted curve in either direction with a large enough effect (not every such curve was filed as active); inconclusive means small, poorly fitted or top-dose-only effect, or another doubt; inactive means flat fitted curve, though single readings scatter.

Assay: Cell Viability - MRC5 (AID 434; calls by dose curve;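 further: potency means the concentration at half of the fitted maximal effect; cells exposed to compound for 40 hours at 37 °C; potency reflects cytotoxicity seen as loss of intracellular ATP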)
Settings: MRC5 lung fibroblast viability, qHTS
Method in brief: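 Decrease in intracellular ATP, quantified by luciferase light output, reflects compound toxicity toward MRC5 cells exposed for 40 hr in complete culture medium. Concentration-response curves, scaled between DMSO and 100 uM tamoxifen, gave AC50 values.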

Structure (SMILES) | Potency [µM]
Cc1cc(C)nc(NS(=O)(=O)c2ccc(N)cc2)n1 | > 92
C=CCNC(N)=S | > 92
CCN(CC)C(=O)c1cccc(C)c1 | > 92
CC(=O)NS(=O)(=O)c1ccc(N)cc1 | > 92

Assay: Cell Viability - SK-N-SH (AID 435; calls by dose curve;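 further: potency means the concentration at half of the fitted maximal effect; compound exposure lasted 40 h at 37 °C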)
Settings: SK-N-SH neuroblastoma cell viability qHTS
Method in brief: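 Human neuroblastoma line, 40 h exposure at 37 °C, ATP quantified via luciferase luminescence; DMSO and 100 uM tamoxifen define 0 and 100% inhibition for AC50 fitting.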

Structure (SMILES) | Potency [µM]
Cc1cc(C)nc(NS(=O)(=O)c2ccc(N)cc2)n1 | > 92
C=CCNC(N)=S | > 92
CCN(CC)C(=O)c1cccc(C)c1 | > 92
CC(=O)NS(=O)(=O)c1ccc(N)cc1 | > 92

Assay: NFAT Signaling Pathway (AID 444);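 further: carbachol stimulus at about its EC50 of 1 µM final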
Settings: Jurkat NFAT-bla M1, carbachol, beta-lactamase ratio, 5 h; at 17.2 µM (top of the series) unless noted
Method in brief: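 Jurkat cells carrying an NFAT-driven β-lactamase reporter and co-transfected muscarinic M1 receptor were treated with compound plus carbachol (1 uM final, an EC50 level) for 5 h at 37 °C. CCF4 loading followed for 1 h at RT; 460/530 nm ratio gave %activity.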

Structure (SMILES) | activity change, negative = inhibition
NCc1ccc(S(N)(=O)=O)cc1 | -1.12% and 9.4%
O=S1(=O)OC(c2ccc(O)cc2)(c2ccc(O)cc2)c2ccccc21 | 14.9% [at 7.69 µM]
Cn1c(=O)c2c(ncn2CCO)n(C)c1=O | -0.574%

Assay: Stat Signaling Pathway (AID 446);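 further: ME-180 cervical cancer cells given 40 pM IL-6 alongside compound; SIE-controlled beta-lactamase reporter measured as 460/530 nm FRET emission ratio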
Settings: ME-180 (cervical carcinoma) SIE beta-lactamase reporter, IL-6 stimulated, 5 h; series mostly up to 17.2 µM
Method in brief: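 Compound effects on IL-6-induced STAT reporter activity were measured in ME-180 cells. After overnight culture, cells were co-treated with 40 pM IL-6 for 5 hrs before beta-lactamase substrate loading at room temperature.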

Structure (SMILES) | outcome
COc1ccc2cc(CCC(C)=O)ccc2c1 | inactive
NCc1ccc(S(N)(=O)=O)cc1 | inactive
CC[N+](CC)(CC(=O)Nc1c(C)cccc1C)Cc1ccccc1 | inactive
C[C@@H]1CCC[C@H](C)N1 | inactive
CCCCC1(COC(=O)CCC(=O)O)C(=O)N(c2ccccc2)N(c2ccccc2)C1=O | inactive
CC(=O)SC[C@@H](Cc1ccccc1)C(=O)NCC(=O)OCc1ccccc1 | inactive
Cc1cc(NC(=O)C2=C(O)c3ccccc3S(=O)(=O)N2C)no1 | inactive
NC(N)=NS(=O)(=O)c1ccc(N)cc1 | inactive
O=S1(=O)OC(c2ccc(O)cc2)(c2ccc(O)cc2)c2ccccc21 | inactive
Cn1c(=O)c2c(ncn2CCO)n(C)c1=O | inactive
Cc1cc(C)nc(NS(=O)(=O)c2ccc(N)cc2)n1 | inactive
O=C(O)c1ccccc1C(=O)Nc1ccc(S(=O)(=O)Nc2nccs2)cc1 | inactive
Cc1ncc(CO)c(CN)c1O | inactive
CC[N+](C)(CC)CCOC(=O)C1c2ccccc2Oc2ccccc21 | inactive
CCN(CC)CCOC(=O)C(c1ccccc1)c1ccccc1 | inactive
CCc1cccc(CC)c1NC(=O)CN(CC(=O)O)CC(=O)O | inactive
CN/C(=C\[N+](=O)[O-])NCCSCc1csc(CN(C)C)n1 | inactive
CCOC(=O)[C@H](CCc1ccccc1)N[C@@H](C)C(=O)N1CCC[C@H]1C(=O)O | inactive
Cc1cccc(Nc2ccccc2C(=O)O)c1C | inactive
NS(=O)(=O)c1ccc(C(=O)O)cc1 | inactive
Cc1c(NC(C)C)c(=O)n(-c2ccccc2)n1C | inactive
O=C(Cn1ccnc1[N+](=O)[O-])NCCO | inactive
O=C(O)COC(=O)Cc1ccccc1Nc1c(Cl)cccc1Cl | inactive
O=C(O)c1ccccc1OP(=O)(O)O | inactive
CC(C)(C)C(=O)OCOC(=O)[C@@H]1N2C(=O)[C@@H](NC(=O)[C@H](N)c3ccccc3)[C@H]2SC1(C)C | inactive
CC(=O)NS(=O)(=O)c1ccc(N)cc1 | inactive
Cn1c([N+](=O)[O-])cnc1COC(N)=O | inactive
CCN(CC)CCc1nc(-c2ccccc2)no1 | inactive
